From PubChem BioAssay (NCI)
This is part of a sample that, as a whole, favours compounds with a hit. Of some 79,000 tested, about 15% had one in any assay. Unmarked numbers belong to inactive results. Activity calls are given as the source filed them. No stated cut-off is given here; in the data, active means growth inhibition above about 70%; inactive means the rest.

Key:
[1] = NCI Yeast Anticancer Drug Screen. Data for the rad50 strain (AID 155);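 further: 0% = growth of vehicle-only cultures of the same strain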; conditions: S. cerevisiae rad50 strain growth inhibition, hits give high values
Procedure, shortened: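 Readout: growth inhibition relative to vehicle-treated cultures. Compound exposure was carried out in a genetically defined yeast strain deficient in DNA damage repair.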

[2] = NCI Yeast Anticancer Drug Screen. Data for the mec2-1 strain (AID 157); conditions: S. cerevisiae mec2-1 strain, hits give high values
Procedure, shortened: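 Using mec2-1 yeast: add compound, measure growth, express inhibition versus vehicle-treated cultures.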

[3] = NCI Yeast Anticancer Drug Screen. Data for the sgs1 mgt1 strain (AID 161);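 further: 0% = growth of cultures given vehicle only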; conditions: S. cerevisiae sgs1 mgt1 strain, hits give high values
Procedure, shortened: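 Growth of a repair-deficient yeast mutant was monitored after compound treatment and expressed as inhibition relative to vehicle-treated cultures.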

[4] = NCI Yeast Anticancer Drug Screen. Data for the cln2 rad14 strain (AID 165);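 further: 0% = growth equal to vehicle treated cultures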; conditions: S. cerevisiae cln2 rad14 strain, hits give high values
Procedure, shortened: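 Yeast strain cln2 rad14, bearing defects in cell cycle control and DNA repair, serves as the test system; values reflect growth inhibition compared with vehicle.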

[5] = NCI Yeast Anticancer Drug Screen. Data for the bub3 strain (AID 167); conditions: S. cerevisiae bub3 mutant strain, hits give high values
Procedure, shortened: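 Readout: yeast growth inhibition, expressed relative to vehicle-only wells. The test organism is a mutant strain from a panel with lesions in DNA repair or checkpoint genes.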

[6] = NCI Yeast Anticancer Drug Screen. Data for the mlh1 rad18 strain (AID 175); conditions: S. cerevisiae mlh1 rad18 strain growth inhibition, hits give high values
Procedure, shortened: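 Steps: expose repair-defective yeast to compound; measure growth; express inhibition against vehicle-treated controls.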

[7] = at 5.0 µM (retest, dose inferred, filed as 0.5)
[8] = at 50.0 µM (retest, dose inferred, filed as 5.0)

Structure (SMILES) | growth inhibition [1, 7] | growth inhibition [1, 8] | growth inhibition ([1]; at 50.0 µM) | growth inhibition [2, 7] | growth inhibition [2, 8] | growth inhibition ([2]; at 50.0 µM) | growth inhibition [3, 7] | growth inhibition [3, 8] | growth inhibition ([3]; at 50.0 µM) | growth inhibition [4, 7] | growth inhibition [4, 8] | growth inhibition ([4]; at 50.0 µM) | growth inhibition [5, 7] | growth inhibition [5, 8] | growth inhibition ([5]; at 50.0 µM) | growth inhibition [6, 7] | growth inhibition [6, 8] | growth inhibition ([6]; at 50.0 µM)
COc1ccc(N=NC(C(=O)c2ccccc2)C(=O)c2ccccc2)cc1 | 29% | 96% (active) | 92.3% (active) | -1% | 94% (active) | 93.2% (active) | 20% | 94% (active) | 92.4% (active) | 6% | 95% (active) | 88.7% (active) | -3% | 97% (active) | 91.2% (active) | -18% | 97% (active) | 91.2% (active)
Cc1ccc2c(n1)C(=O)C=CC2=O | 25% | 94% (active) | 80.1% (active) | 5% | 94% (active) | 89.5% (active) | 22% | 90% (active) | 80.8% (active) | 22% | 77% (active) | 22.9% | 20% | 97% (active) | 80.8% (active) | 17% | 93% (active) | 36.2%
O=[N+]([O-])c1ccc(-c2nc(/C=N/N3CCCCC3)cs2)o1 | 12% | 57% | 69.7% | 1% | 26% | 43.5% | 17% | 76% (active) | 84.5% (active) | -7% | 32% | 42.4% | -1% | 3% | 15.2% | 16% | 64% | 66.5%
CCOc1ccc2nc3cc(Cl)ccc3[n+](C)c2c1 | 20% | 79% (active) | 85.2% (active) | 14% | 87% (active) | 87.3% (active) | 15% | 87% (active) | 82.8% (active) | 10% | 74% (active) | 72.7% (active) | 32% | 88% (active) | 83.9% (active) | 15% | 81% (active) | 86.7% (active)
Cc1ccc2ccc(C(Nc3ccccc3)c3ccncc3)c(O)c2n1 (configuration not stated) | -6% | 92% (active) | 90.8% (active) | -2% | 95% (active) | 82.8% (active) | 4% | 87% (active) | 43.5% | -6% | 81% (active) | 49.3% | -7% | 92% (active) | 81.1% (active) | -5% | 92% (active) | 89% (active)
CC(O)CCCOC(c1ccccc1)(c1ccccc1)c1ccccc1 (configuration not stated) | 19% | 97% (active) | 86.5% (active) | 9% | 97% (active) | 83.8% (active) | 17% | 95% (active) | 80.8% (active) | 15% | 94% (active) | 82.7% (active) | 28% | 93% (active) | 80.5% (active) | 19% | 96% (active) | 84.4% (active)
CCN1C2=NCCN2S(=O)(=O)c2ccccc21 | 5% | 11% | -14.4% | 9% | 9% | -4.45% | 8% | 14% | -27.9% | 14% | 10% | -20.6% | 13% | 11% | -22.1% | 20% | 13% | -5.3%
CCCCCCCCCCCC(=O)N(CC)CC | -3% | 99% (active) | 99.8% (active) | 1% | 99% (active) | 99.9% (active) | -4% | 100% (active) | 99.8% (active) | -1% | 99% (active) | 99% (active) | 2% | 100% (active) | 99.7% (active) | 14% | 99% (active) | 99.8% (active)
CN(C)CCN(C)N=Nc1c(-c2ccc(Cl)cc2)n[nH]c1C(F)(F)F | 98% (active) | 99% (active) | 98.8% (active) | 99% (active) | 99% (active) | 99.7% (active) | 99% (active) | 99% (active) | 99.4% (active) | 99% (active) | 99% (active) | 99.3% (active) | 99% (active) | 99% (active) | 96% (active) | 99% (active) | 99% (active) | 99.5% (active)
CCCCCCCCCCCC[N+](C)(C)C (tested in a mixture with another compound) | -7% | 99% (active) | 67.9% | 5% | 99% (active) | 93.8% (active) | -4% | 98% (active) | 49.2% | 5% | 98% (active) | 10.6% | 20% | 99% (active) | 88.5% (active) | 0% | 98% (active) | 64%
CN1CCC(CCC(=O)OC(C)(C)C)(CN2c3ccccc3Sc3ccccc32)C1 (configuration not stated) | -4% | 98% (active) | 99.5% (active) | -14% | 96% (active) | 99.8% (active) | -12% | 96% (active) | 99.7% (active) | -12% | 97% (active) | 96.7% (active) | -2% | 78% (active) | 96.5% (active) | 19% | 99% (active) | 99.6% (active)
O=C(CC(O)(c1ccccc1)c1ccc(Cl)cc1)NC(=O)c1ccccc1O (configuration not stated) | 45% | 93% (active) | 85% (active) | 40% | 98% (active) | 89% (active) | 48% | 97% (active) | 91.6% (active) | 42% | 99% (active) | 89% (active) | 50% | 99% (active) | 86.8% (active) | 53% | 97% (active) | 86.8% (active)
Nc1ccc2ccccc2c1N=Cc1ccccc1[N+](=O)[O-] | -3% | 72% (active) | 85.8% (active) | -10% | 90% (active) | 29.8% | 5% | 92% (active) | 96.8% (active) | -9% | 54% | -40.1% | 15% | 85% (active) | 30.2% | 11% | 91% (active) | 84.3% (active)
O=[n+]1c2c(n([O-])c3ccc4ccccc4c31)-c1cccc3cccc-2c13 | 1% | 7% | 2.4% | -1% | -3% | 15.2% | -4% | -5% | 11.1% | 3% | -7% | 55.9% | -1% | -9% | 19.7% | -2% | 1% | -5.75%
Cc1cc2nc3n(c2cc1C)C(c1c(F)cccc1F)SC3 (configuration not stated) | 25% | 24% | -6.85% | 16% | 12% | -14.7% | 27% | 24% | 9.1% | 12% | 23% | -6.1% | 26% | 25% | 30.5% | 26% | 22% | -0.35%
CC1CCN(CC(=O)N2c3ccccc3Sc3cc4ccccc4cc32)CC1 | 4% | 15% | 10.2% | 4% | -20% | 13.6% | -15% | 12% | -14.6% | -37% | -4% | 23.8% | -4% | 7% | -3.9% | -4% | 8% | -2.5%
O=C1C(Cl)=C(Nc2cc(Cl)ccc2Cl)C(=O)c2ccccc21 | 45% | 99% (active) | 2.45% | 63% | 98% (active) | 97.9% (active) | 68% | 100% (active) | 98.7% (active) | 20% | 95% (active) | 78.8% (active) | 96% (active) | 99% (active) | 99.5% (active) | 64% | 98% (active) | 99.5% (active)
O=C(CC(=O)Nc1cccc(Cl)c1)NNCC(=O)Nc1nnc(-c2ccccc2)s1 | 8% | 98% (active) | 8.5% | 6% | 99% (active) | 8.05% | 11% | 99% (active) | 0.65% | 3% | 98% (active) | 51.1% | 7% | 99% (active) | -3.45% | 3% | 98% (active) | 9.9%
O=C1C(=O)C(CCCO)(CCCO)CCCCCCCCC1(CCCO)CCCO | -9% | -3% | 31.4% | 5% | -11% | -35.1% | 5% | 8% | 0% | 6% | 19% | 63.8% | 13% | -7% | -6.5% | -8% | 0% | -5.95%
